# In PubChem BioAssay (NCATS):
# Inconclusive results are not listed. Entries that show only a call come without a potency. Unmarked numbers belong to inactive results. The source made the active and inactive calls. The call rests on the fitted dose curve; in most records, active means well fitted inhibition curve with a large enough effect; inconclusive means small, poorly fitted or top-dose-only effect; inactive means no such curve, though single readings can be large or run the other way.
# How the values were obtained:
# [1] = test system: Zika virus NS2B-NS3 protease (unlinked complex); assay: Primary screen GU Rhodamine qHTS for Zika virus inhibitors: Unlinked NS2B-NS3 protease assay (AID 1347159); conditions: Recombinant ZIKV NS2B-NS3 protease, Rhodamine110 substrate fluorescence; series mostly up to 107 µM; further: nearly all actives have a fitted effect of over 60% in size
# How it was run: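 A qHTS format was used, with compound concentrations ranging up to 114 microM. Each compound was preincubated with 25 nM NS2B-NS3 protease, and the substrate was then added at 1.5 microM. Curves were fitted with a 4-parameter Hill model.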
# [2] = test system: Zika virus NS2B-NS3 protease (linked construct); assay: Primary screen NINDS Rhodamine qHTS for Zika virus inhibitors (AID 1347160); conditions: purified NS2B-NS3 protease, Rhodamine110 substrate fluorescence; series mostly up to 57.1 µM; further: nearly all actives have a fitted effect of over 55% in size
# How it was run: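 Kinetic fluorescence (Ex 480 nm, Em 540 nm) over 15 min with 1.5 microM Rhodamine110 peptide and 25 nM linked protease.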
Structure (SMILES),Potency [1],Potency [2],"activity change, negative = inhibition [1]","activity change, negative = inhibition [2]"
Cc1ccc(C(=O)Nc2ccc(CN3CCN(C)CC3)c(C(F)(F)F)c2)cc1C#Cc1cnc2[nH]ncc2c1,inactive,inactive,,
CC(C)Oc1ccc(-c2cnc3c(-c4ccnc5ccccc45)cnn3c2)cc1,inactive,inactive,,
COc1ccc2c(c1O[C@H]1CCNC1)CCC2,inactive,inactive,,
COc1ccccc1S(=O)(=O)Nc1ccc2c(c1)CN(C)C(=O)N2,inactive,inactive,,
CN(C)[C@@H]1CCc2[nH]c3ccc(NC(=O)c4ccc(F)cc4)cc3c2C1,inactive,inactive,,
CCCCC1CCN(CCCN2C(=O)CCc3ccccc32)CC1,inactive,inactive,,
C[C@H]1CC[C@@]2(OC1)O[C@H]1CC3[C@@H]4CC[C@@H]5C[C@@H](O[C@@H]6O[C@H](CO)[C@@H](O[C@@H]7O[C@@H](C)[C@H](O)[C@@H](O)[C@H]7O)[C@H](O)[C@H]6O[C@@H]6O[C@H](CO)[C@@H](O)[C@H](O)[C@H]6O)CC[C@]5(C)C4CC[C@]3(C)[C@H]1[C@@H]2C (some centres undefined),inactive,inactive,,
CC1=C(C(=O)Nc2cc(Cl)ccc2Cl)C(c2ccco2)C2=C(CCCC2=O)N1 (centres undefined),inactive,inactive,,
COc1ccc(S(=O)(=O)n2cnc3cc(C)c(C)cc32)cc1,inactive,inactive,,
Cn1cc(-c2cnn3c(N)c(Br)c([C@@H]4CCCNC4)nc23)cn1,inactive,inactive,,
CC(C)(CO)c1cc2cc(NC(=O)C3(c4ccc5c(c4)OC(F)(F)O5)CC3)c(F)cc2n1CC(O)CO (centres undefined),inactive,inactive,,
Cc1cccc(CC(=O)N2CCc3c2ccc(-c2cn(C)c4ncnc(N)c24)c3F)n1,inactive,inactive,,
Nc1nc(Cl)nc2c1ncn2C1OC(CO)C(O)C1F (centres undefined),inactive,inactive,,
O=C(Nc1cccnc1)c1cc(-c2ccnc(F)c2)ccc1OCc1ccccc1,inactive,inactive,,
CC(C)n1nc(C#Cc2ccccc2)c2c(N)ncnc21,inactive,inactive,,
COc1ccc2c(NC(=O)Nc3cccc(C(F)(F)F)n3)ccnc2c1,inactive,inactive,,
Cc1cccc(-c2[nH]ncc2-c2ccnc3ccccc23)n1,inactive,inactive,,
COc1ccc(NC(=O)c2ccc(-c3ccc(-c4nnc(C)o4)cc3C)cc2)cc1N1CCN(C)CC1,inactive,inactive,,
COc1cccc(CN(C(=O)CC(C)(C)C)[C@H]2C[C@H](C(=O)N3CCNCC3)N(Cc3ccc4c(c3)OCO4)C2)c1,inactive,inactive,,
C/C(=C/C=C\C=C\Cc1cnco1)[C@@H](O)C(C)(C)C(N)=O,inactive,inactive,,
C/C=C\NC(=O)C1NC(=O)C(CC(N)=O)NC(=O)C(NC(=O)C(=O)C(C)CC)Cc2ccc(O)c(c2)-c2cccc3c2NC(=O)C3(O)C1O (centres undefined),inactive,inactive,,
COC(=O)c1ccc2c(c1)[nH]c1ncnc(NCCCN3CCCCC3)c12,inactive,inactive,,
CCOc1ccc(-n2c(C(C)N(Cc3cccnc3)C(=O)Cc3ccc(F)c(C(F)(F)F)c3)nc3ncccc3c2=O)cc1 (centres undefined),inactive,inactive,,
CCCc1ccc(OCC(=O)N(Cc2nc(-c3cccnc3)no2)C(C)C)cc1,inactive,inactive,,

Structure (SMILES),Potency [1],Potency [2],"activity change, negative = inhibition [1]","activity change, negative = inhibition [2]"
CC(O)C(C)n1ncn(-c2ccc(N3CCN(c4ccc(OCC5COC(Cn6cncn6)(c6ccc(Cl)cc6Cl)O5)cc4)CC3)cc2)c1=O (centres undefined),inactive,inactive,,
CCC(=O)N1CCOc2c(cc(-c3ccc(OC)c(OC)c3)cc2OC[C@H]2CCCN(C)C2)C1,inactive,inactive,,
CC1(C)SCCN(S(=O)(=O)c2ccc(Oc3ccncc3)cc2)[C@H]1C(=O)NO,inactive,inactive,,
CC(C)NC(=O)N1CC[C@H](N=C2Nc3cc(F)ccc3N(CC(F)F)c3ccc(Cl)cc32)C1,inactive,inactive,,
COc1ccc(Cl)c(Nc2ncnc3cc(OCC4CCN(C)CC4)c(OC)cc23)c1,inactive,inactive,,
COC1CCN(C(=O)c2cc(Cc3n[nH]c(=O)c4ccccc34)ccc2F)CC1,inactive,inactive,,
CC(=O)CC(=O)Nc1ccc(Cl)c(C(F)(F)F)c1,inactive,inactive,,
N#Cc1cc(C2=Nc3ccc(Br)cc3NC(=O)C2)ccn1,inactive,inactive,,
Cc1nc2ccc(CN(C)c3ccc(C(=O)NC(CCC(=O)O)C(=O)O)s3)cc2c(=O)[nH]1 (centres undefined),inactive,inactive,,
COc1cccc(OCCCN)c1-c1cc(Nc2cnc(C#N)cn2)n[nH]1,inactive,inactive,,
Cc1cc(C(=O)Nc2cc(Oc3ccc4nc(NC(=O)C5CC5)cn4n3)ccc2C)n(C)n1,inactive,inactive,,
CCn1c(N)c(C(=O)NC)c(=O)c2ccc(C#CC(C)(O)COC)nc21 (centres undefined),inactive,inactive,,
CCC(C)C(=O)OC12C(OC(C)=O)C(C)C3(O)C(C=C(CO)CC4(O)C(=O)C(C)=CC43)C1C2(C)C (centres undefined),inactive,inactive,,
Fc1ccc2[nH]ccc2c1-c1nc(N2CCOCC2)c2sc(CN3CCN(CC4CC4)CC3)cc2n1,inactive,inactive,,
CC1OC(=O)C[C@@H]2C(C(=O)O)=CO[C@@H](O[C@H]3O[C@H](CO)[C@@H](O)[C@H](O)[C@H]3O)[C@H]12 (some centres undefined),inactive,inactive,,
CC(=O)O[C@H]1C[C@@](O)(C(C)C)[C@@H]2[C@@H](OC(=O)c3ccc(O)cc3)CC(C)=CC[C@@]12C,inactive,inactive,,
COc1ccc(C2Oc3c(OC)cc(CCCO)cc3C2COC2OC(CO)C(O)C(O)C2O)cc1OC (centres undefined),inactive,inactive,,
Cc1cc(NC(=O)NCCN2CCC(O)(Cc3ccccc3)CC2)c2ccccc2n1,inactive,inactive,,
COc1ccc(C#Cc2ccc(C(=O)N3CCC[C@@H](O)C3)c(F)c2)cc1,inactive,inactive,,
Cn1ncc(Cl)c1-c1cc(C(=O)N[C@H](CN)Cc2ccc(F)c(F)c2)sc1Cl,inactive,inactive,,
Cc1nc(NC(=O)N2CCC[C@H]2C(N)=O)sc1-c1ccnc(C(C)(C)C(F)(F)F)c1,inactive,inactive,,
Cc1cc(-c2ncc(-c3cccnc3)cc2/C=C/c2ccccc2)cnc1-c1cccnc1,inactive,inactive,,
Fc1ccc2c(CCNCc3cccc(OCC(F)(F)C(F)F)c3)c[nH]c2c1,inactive,inactive,,
C/C1=C\CCC2=CC(OC2=O)C(C)(C)/C=C/C1=O (centres undefined),inactive,inactive,,

Structure (SMILES),Potency [1],Potency [2],"activity change, negative = inhibition [1]","activity change, negative = inhibition [2]"
C=C1CC[C@@H](O)[C@]2(C)CC[C@H]3C(=C)C(=O)O[C@@H]3[C@@H]12,inactive,inactive,,
C[C@@H]1CC[C@]2(C(=O)O)CC[C@]3(C)C(=CCC4[C@@]5(C)CC[C@H](O)[C@](C)(C(=O)O)C5CC[C@]43C)C2[C@]1(C)O (some centres undefined),inactive,inactive,,
CC(=O)c1ccc2c(c1)[C@H](NC(=O)c1ccc(F)c(Cl)c1)[C@H](O)C(C)(C)O2,inactive,inactive,,
CC(C)S(=O)(=O)NC[C@@H]1CC(c2ccc(N3CCCC3)c(F)c2)=NO1,inactive,inactive,,
Clc1cccc(COc2cncc(N3CCNCC3)n2)c1,inactive,inactive,,
O=C(Nc1ccccc1)N1CCC(Cc2cnc3ccccc3c2)CC1,inactive,inactive,,
COc1cc(O)cc(OC2OC(CO)C(O)C(O)C2O)c1 (centres undefined),inactive,inactive,,
c1ccc(-c2ccc(CNc3nc(-c4ccccn4)nnc3-c3ccccc3)cc2)cc1,inactive,inactive,,
CCn1c(=O)n([C@H]2CCCN(c3nccc(-c4cc5ccccc5o4)n3)C2)c2ccccc21,inactive,inactive,,
Cc1[nH]c2ccccc2c1CCNCc1ccc(/C=C/C(=O)NO)cc1,inactive,inactive,,
C=C1CC[C@@H]2[C@](C)(CO)[C@H](O)CC[C@@]2(C)[C@@H]1C/C=C1/C(=O)OCC1OC(=O)/C(=C/CO)C(O)C[C@@H]1C(=C)CC[C@@H]2[C@](C)(CO)[C@H](O)CC[C@]21C (some centres undefined),inactive,inactive,,
NC(=O)CCCSc1nc(N)nc(-c2c(Cl)cc3c4c(cccc24)COC3)n1,inactive,inactive,,
COc1ccccc1N1CCN(CC[C@@](C)(C(=O)C2CCCCC2)c2ccccc2)CC1,inactive,inactive,,
COc1cc(OC)c2c(=O)[nH]c(-c3cc(C)c(OCCO)c(C)c3)nc2c1,inactive,inactive,,
Nc1cccc(CNC(=O)c2ccc(Oc3ccc(OCc4cccc(F)c4)cc3)nc2)c1,inactive,inactive,,
CN1CCC(NC(=O)c2cc(-c3c(O)cc(O)cc3Oc3ccc([N+](=O)[O-])cc3)on2)CC1,inactive,inactive,,
CCC(C)(OC(C)=O)C(=O)O[C@H]1[C@H](OC(C)=O)[C@]2(CO)[C@H](O)[C@H](O)[C@]3(C)C(=CCC4[C@@]5(C)CC[C@H](O[C@@H]6O[C@H](C(=O)O)[C@@H](O)[C@H](O[C@@H]7OC[C@H](O)[C@H](O[C@@H]8OC[C@H](O)[C@H](O)[C@H]8O)[C@H]7O)[C@H]6O[C@@H]6O[C@H](CO)[C@@H](O)[C@H](O)[C@H]6O)C(C)(C)C5CC[C@]43C)[C@@H]2CC1(C)C (some centres undefined),,,-1.56% [at 19.1 µM],-4.88% [at 10.7 µM]
O=C(N[C@H]1CCC[C@H](CO)C1)C1CCN(c2nc3cc(Cl)c(-c4ccc(Cl)cc4)cc3o2)CC1,inactive,inactive,,
Cc1cc2sc(NC(=O)Cc3ccccc3)nc2cc1Cl,inactive,inactive,,
O=C(c1ccc(OC(F)F)c(C#Cc2ccccn2)c1)N1Cc2cccnc2C1,inactive,inactive,,
O=C(NCCCn1ccnc1)c1cc(-c2ccco2)on1,inactive,inactive,,
O=C(NCC1CCN(Cc2cccc(Cl)c2)CC1)[C@@H]1CCCN(c2ncnc3c2nc2n3CCCC2)C1,inactive,inactive,,
CNCCN1CCC(c2cc(CN(C)C(=O)c3cccc(Oc4ccccc4)c3)ccn2)CC1,inactive,inactive,,
C[C@@H]1C[C@H]2O[C@@]3(O[C@@H]2C(C)(C)O)C(O)[C@@]2(C)C4CCC5C(C)(C)[C@@H](O[C@H]6OC[C@H](O)[C@@H](O)[C@@H]6O)CC[C@@]56C[C@@]46CC[C@]2(C)C13 (some centres undefined),inactive,inactive,,
